From PubChem BioAssay (NCI)
The panel holds about 83,000 compounds, 20% with a hit somewhere; the sample as a whole holds those more often.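 For each line, cells grew in 96-well plates with the test compound present at a single concentration for 48 hours.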 Values without a mark were called inactive. Active and inactive are the calls of the source. Rule for the calls: active = growth percent below 10; inactive = the rest.

Tests used:
Test in all cases: NCI-60 one-dose screen, 48 h (100 = growth as untreated, 0 = no growth, -100 = all killed)
Details in all cases: 10 µM unless noted
NCI-H23 lung = test system: NCI-H23 lung
NCI-H226 lung = test system: NCI-H226 lung
NCI-H322M lung = test system: NCI-H322M lung
HOP-62 NSCLC = test system: HOP-62 NSCLC
NCI-H460 lung = test system: NCI-H460 lung
HOP-92 NSCLC = test system: HOP-92 NSCLC
NCI-H522 lung = test system: NCI-H522 lung
A549/ATCC NSCLC = test system: A549/ATCC NSCLC
786-0 renal = test system: 786-0 renal
COLO 205 colon = test system: COLO 205 colon
DU-145 prostate = test system: DU-145 prostate
K-562 leukemia = test system: K-562 leukemia
MALME-3M melanoma = test system: MALME-3M melanoma
MDA-MB-231 breast = test system: MDA-MB-231 breast
RXF 393 renal = test system: RXF 393 renal
SF-268 CNS = test system: SF-268 CNS
SF-295 CNS = test system: SF-295 CNS
SF-539 CNS = test system: SF-539 CNS
UACC-257 melanoma = test system: UACC-257 melanoma
M14 melanoma = test system: M14 melanoma

Row | Structure (SMILES) | growth (NCI-H23 lung) [%] | growth (NCI-H226 lung) | growth (NCI-H322M lung) [%] | growth (HOP-62 NSCLC) | growth (NCI-H460 lung) | growth (HOP-92 NSCLC) | growth (NCI-H522 lung) | growth (A549/ATCC NSCLC) | growth (786-0 renal) | growth (COLO 205 colon) | growth (DU-145 prostate) | growth (K-562 leukemia) | growth (MALME-3M melanoma) | growth (MDA-MB-231 breast) | growth (RXF 393 renal) | growth (SF-268 CNS) | growth (SF-295 CNS) | growth (SF-539 CNS) | growth (UACC-257 melanoma) | growth (M14 melanoma)
1 | COc1cc(-c2n/c(=C\c3c(O)[nH]c4ccc(Cl)cc34)cc3c2=Nc2ccccc2-3)ccc1F | 17.2 | 60.5% | 66.5 | 3.23% (active) | 0.147% (active) | -26.3% (active) | 3.18% (active) | -52.2% (active) | -56.8% (active) | 7.9% (active) | -36.4% (active) | 13.4% | -66.4% (active) | -7.94% (active) | -78.7% (active) | -40.1% (active) | 43.1% | 54.6% | 58.1% | 14%
2 | Cc1ccc(-n2cc(-c3ccccc3)c3c2N=NN2CCN=C32)cc1 | 93.1 | 82.3% | 97.4 | 97.4% | 104% | 102% | 90.2% | 105% | 99.3% | 120% | 113% | 87% | 104% | 85.9% | 109% | 96.8% | 96.5% | 101% | 113% | 104%
3 | COc1cc2nc(-c3ccc(Cl)cc3)cc(OCCCN3CCOCC3)c2cc1OC | 73.3 | -7.3% (active) | 57.4 | 60.1% | 21.6% | 19.3% | 21.6% | 29.9% | 67.5% | 25.7% | 43.8% | 10.3% | 64.9% | 27.2% | 28.7% | 63.2% | -39% (active) | 64.1% | 1.42% (active) | -37.9% (active)
4 | CC1(C)CC(O)CCCCCCOc2c(CN)cccc2NC(=O)c2nc(cnc2N)-c2ccc(cc2)S1(=O)=O (stereo not given) | 28 | 48.6% | 44.4 | 44.7% | -30.2% (active) | 115% | 12.6% | 27.9% | -15.4% (active) | 22.9% | 15.1% | -26.3% (active) | -71.5% (active) | 39.8% | 19.6% | 26.1% | 21.3% | -60.5% (active) | 21.9% | -72.7% (active)
5 | CCOC(=O)[C@@H]1CCCN(S(=O)(=O)c2ccc(S(=O)(=O)N(CC)CC)c(F)c2)C1 | 45.3 | 72.6% | 90.2 | 74.6% | 81.2% | 67.4% | 65.3% | 86.2% | 70.7% | 83.9% | 99% | 37.4% | 79.9% | 92.9% | 76.4% | 85.9% | 49.6% | 88.8% | 60.6% | 76.2%
6 | CCc1ccc(CNc2ccc(N3CCOCC3)c(C(=O)O)c2)cc1 | 95.2 | 109% | 102 | 90.2% | 130% | 105% | 83.3% | 99% | 98.9% | 101% | 105% | 111% | 101% | 114% | 121% | 95.6% | 103% | 100% | 106% | 99.7%
7 | O=C(Nc1ccc(-c2ccc3c(c2)NC(=O)/C3=C\c2ccc[nH]2)cc1)NC1CC1 | 55.1 | 101% | 80.2 | 113% | 59.8% | 125% | 89.6% | 102% | 110% | 115% | 103% | 92.5% | 105% | 101% | 99.1% | 103% | 90.8% | 71.5% | 117% | 94%
